For 6 molecules, composite z-score and z-score results are on record in PubChem BioAssay.

The nature of test [1]: probe aLefty2 binding to arrayed compounds – biochemical, biotinylated probe, 635/667 nm fluorescence, primary screen (AID 1094).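 Note: score merges spot fluorescence near 667 nm with spot signal-to-noise ratio.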 The conditions noted are these: small-molecule microarray, higher = more signal.
In test [2] the test system is Noggin (protein binding on small-molecule microarray). Put plainly: small molecules binding Noggin protein – biochemical, 635/667 nm fluorescence, primary screen (AID 1095).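 Note: score merges 667 nm feature fluorescence with signal to noise over triplicate slides.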 To be noted: 635 nm fluorescence, higher = more signal.
Test [3] addresses Neurogenic locus notch homolog protein 3 (Homo sapiens) (UniProt Q9UM47). Put plainly: small molecules binding NOTCH3 protein – biochemical, 635/667 nm fluorescence, primary screen (AID 1096). The conditions noted are these: small-molecule microarray, 635 nm fluorescence, higher = more signal.
The nature of test [4]: probe aEGFR binding to arrayed compounds – biochemical, biotinylated probe, 635/667 nm fluorescence, primary screen (AID 1097).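 Note: probe is a biotinylated anti-EGFR antibody binding compounds printed on slides; score combines fluorescence near 667 nm and signal to noise of each spot.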 The conditions noted are these: small-molecule microarray, higher = more signal.
The subject of test [5] is Plasmodium falciparum Sir2 (PF13_0152, Sir2A). Description: Plasmodium falciparum Sir2A binding compounds – biochemical, small-molecule microarray, 635 nm fluorescence, primary screen (AID 1098).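 Note: score merges spot fluorescence intensity with its signal-to-noise ratio.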 To be noted: fluorescence 635 nm, higher = more signal.
The nature of test [6]: probe aDKK1 binding to arrayed compounds – biochemical, biotinylated probe, 635/667 nm fluorescence, primary screen (AID 1099).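 Note: score merges 667nm spot fluorescence with signal to noise across triplicate slides.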 The conditions noted are these: small-molecule microarray, higher = more signal.
Test [7] in a line: probe aCHRDL2 binding to arrayed compounds – biochemical, biotinylated probe, 635/667 nm fluorescence, primary screen (AID 1100). To be noted: small-molecule microarray, higher = more signal.
Test [8] can be described thus: change in splice reporter luminescence, either direction, cell-based, HEK293, spliceosome inhibition project, primary screen (AID 1101).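 Note: HEK293 cells carrying a splicing-competent luciferase reporter gene; test concentration not given here.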 The conditions noted are these: HEK293 splicing luciferase reporter, 24 h, higher = more signal, called active from +8 up or from −8 down. (In general: Reporter assays use an easily measured gene product as a stand-in for the process of interest.)

Test [9] concerns the target Fibroblast growth factor 10 (Homo sapiens) (UniProt O15520). Description: compounds binding fibroblast growth factor 10 – biochemical, small-molecule microarray, 635 nm fluorescence, primary screen (AID 1102). To be noted: FGF10 binding, fluorescence 635 nm, higher = more signal.
Test [10] concerns glycogen synthase kinase-3 (GSK3A per assay name; protocol says GSK3B). Description: compounds binding glycogen synthase kinase-3 – biochemical, small-molecule microarray, 635 nm fluorescence, GSK3A, primary screen (AID 1103). Note: the record names both GSK3A and GSK3B. The conditions noted are these: fluorescence 635 nm, higher = more signal.
Test [11] concerns the target Epidermal growth factor receptor (Homo sapiens) (UniProt P00533). Description: compounds binding epidermal growth factor receptor – biochemical, small-molecule microarray, 635 nm fluorescence, primary screen (AID 1104).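 Note: score merges 667 nm emission intensity with spot signal to noise over triplicate slides.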 The conditions noted are these: EGFR binding, higher = more signal.
Test [12] deals with Follistatin-related protein 3 (Homo sapiens) (UniProt O95633). Put plainly: compounds binding follistatin-related protein 3 – biochemical, small-molecule microarray, 635 nm fluorescence, primary screen (AID 1105).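 Note: score merges emission near 667 nm and signal to noise per printed spot across three slides.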 The conditions noted are these: FSTL3 binding, higher = more signal.
Follistatin-related protein 3 (Homo sapiens), sequence (O95633 whole entry, looked up): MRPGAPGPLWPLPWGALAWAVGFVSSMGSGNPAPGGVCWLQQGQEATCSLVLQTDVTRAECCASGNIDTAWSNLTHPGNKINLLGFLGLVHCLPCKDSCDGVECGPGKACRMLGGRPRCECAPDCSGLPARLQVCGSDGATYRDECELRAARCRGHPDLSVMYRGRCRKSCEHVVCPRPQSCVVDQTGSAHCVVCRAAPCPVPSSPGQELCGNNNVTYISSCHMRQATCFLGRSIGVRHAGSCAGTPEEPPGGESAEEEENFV
In test [13] the target is Dickkopf-related protein 1 (Homo sapiens) (UniProt O94907). Description: small molecules binding DKK1 protein – biochemical, small-molecule microarray, 635 nm fluorescence scan, primary screen (AID 1106).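 Note: score merges emission near 667 nm with signal to noise over three replicate slides.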 To be noted: higher = more signal.
Dickkopf-related protein 1 (Homo sapiens), sequence (O94907 whole entry, looked up): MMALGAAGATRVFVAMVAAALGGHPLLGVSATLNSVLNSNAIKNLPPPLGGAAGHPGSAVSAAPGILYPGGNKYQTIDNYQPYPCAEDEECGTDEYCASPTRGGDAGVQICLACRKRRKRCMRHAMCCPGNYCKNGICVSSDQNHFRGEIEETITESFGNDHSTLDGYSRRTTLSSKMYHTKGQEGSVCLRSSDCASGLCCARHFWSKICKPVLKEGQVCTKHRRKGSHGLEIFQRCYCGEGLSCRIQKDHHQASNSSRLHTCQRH
Test [14] concerns Inhibin beta A chain (activin A). Put plainly: small molecules binding activin A – biochemical, small-molecule microarray, 635 nm fluorescence scan, primary screen (AID 1107).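 Note: mouse activin A protein probed at 4.33 µg/mL on printed slides; score merges bound-protein fluorescence near 667 nm with spot signal-to-noise.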 To be noted: INHBA, higher = more signal.
Test [15] relates to Human papillomavirus type 1a protein E7 (residues 44-93). Description: small molecules binding HPV E7 44-93 – biochemical, small-molecule microarray, residues 44-93, 635 nm fluorescence, primary screen (AID 1108).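 Note: E7 fragment applied at 1 µg/mL in TBST for 1 h at 4 C; score combines spot fluorescence with its signal to noise ratio.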 To be noted: fluorescence 635 nm, higher = more signal.
The nature of test [16]: hepatitis C replication reporter changes, two-sided – Huh7 cells, luciferase reporter, HCV replication inhibitor project, primary screen (AID 1109).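 Note: huh7 hepatoma cells harbouring a luciferase neomycin HCV replicon reporter; luciferase luminescence as measure of HCV replicon replication; test concentration not given here.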 The conditions noted are these: Huh7 HCV replicon luciferase reporter, 48 h; higher = more signal.
Test [17] concerns the target Left-right determination factor 2 (Homo sapiens) (UniProt O00292). Description: small molecules binding LEFTY2 protein – biochemical, small-molecule microarray, 635 nm fluorescence scan, primary screen (AID 1110). To be noted: higher = more signal.
In test [18] the target is Calmodulin-1 (Homo sapiens) (UniProt P0DP23). Description: small molecules binding calmodulin-1 with EGTA – biochemical, small-molecule microarray, Cy5-labelled CALM1, profiling panel (AID 1111).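 Note: labelled calmodulin applied in Tris saline Tween buffer holding calcium plus EGTA and DTT.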 To be noted: Cy5-CALM1 binding fluorescence, higher = more signal.
For test [19] the target is unchanged. Description: small molecules binding Ca-loaded calmodulin-1 – biochemical, small-molecule microarray, Cy5-labelled CALM1, plus calcium, artefact control for SMM control-protein annotation, profiling panel (AID 1112).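 Note: score merges spot fluorescence with signal to noise from triplicate slides.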 The conditions noted are these: Cy5-CALM1 binding fluorescence, higher = more signal.
Test [20] can be described thus: probe aWnt5a binding to arrayed compounds – biochemical, biotinylated probe, 635/667 nm fluorescence, primary screen (AID 1113).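 Note: score merges 667 nm fluorescence intensity with signal-to-noise per printed feature.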 To be noted: small-molecule microarray, higher = more signal.

The source made the active and inactive calls.

Left-right determination factor 2 (Homo sapiens), sequence (O00292 whole entry, looked up): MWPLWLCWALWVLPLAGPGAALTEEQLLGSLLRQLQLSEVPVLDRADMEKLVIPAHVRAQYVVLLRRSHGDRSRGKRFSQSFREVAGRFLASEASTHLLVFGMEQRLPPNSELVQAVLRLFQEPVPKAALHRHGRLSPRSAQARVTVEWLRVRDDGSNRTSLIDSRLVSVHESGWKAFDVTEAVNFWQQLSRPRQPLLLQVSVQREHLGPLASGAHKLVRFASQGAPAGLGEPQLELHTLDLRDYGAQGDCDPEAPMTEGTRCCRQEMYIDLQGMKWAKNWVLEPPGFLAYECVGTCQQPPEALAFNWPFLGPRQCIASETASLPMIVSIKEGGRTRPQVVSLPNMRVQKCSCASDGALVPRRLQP
Epidermal growth factor receptor (Homo sapiens), sequence (P00533 whole entry, looked up): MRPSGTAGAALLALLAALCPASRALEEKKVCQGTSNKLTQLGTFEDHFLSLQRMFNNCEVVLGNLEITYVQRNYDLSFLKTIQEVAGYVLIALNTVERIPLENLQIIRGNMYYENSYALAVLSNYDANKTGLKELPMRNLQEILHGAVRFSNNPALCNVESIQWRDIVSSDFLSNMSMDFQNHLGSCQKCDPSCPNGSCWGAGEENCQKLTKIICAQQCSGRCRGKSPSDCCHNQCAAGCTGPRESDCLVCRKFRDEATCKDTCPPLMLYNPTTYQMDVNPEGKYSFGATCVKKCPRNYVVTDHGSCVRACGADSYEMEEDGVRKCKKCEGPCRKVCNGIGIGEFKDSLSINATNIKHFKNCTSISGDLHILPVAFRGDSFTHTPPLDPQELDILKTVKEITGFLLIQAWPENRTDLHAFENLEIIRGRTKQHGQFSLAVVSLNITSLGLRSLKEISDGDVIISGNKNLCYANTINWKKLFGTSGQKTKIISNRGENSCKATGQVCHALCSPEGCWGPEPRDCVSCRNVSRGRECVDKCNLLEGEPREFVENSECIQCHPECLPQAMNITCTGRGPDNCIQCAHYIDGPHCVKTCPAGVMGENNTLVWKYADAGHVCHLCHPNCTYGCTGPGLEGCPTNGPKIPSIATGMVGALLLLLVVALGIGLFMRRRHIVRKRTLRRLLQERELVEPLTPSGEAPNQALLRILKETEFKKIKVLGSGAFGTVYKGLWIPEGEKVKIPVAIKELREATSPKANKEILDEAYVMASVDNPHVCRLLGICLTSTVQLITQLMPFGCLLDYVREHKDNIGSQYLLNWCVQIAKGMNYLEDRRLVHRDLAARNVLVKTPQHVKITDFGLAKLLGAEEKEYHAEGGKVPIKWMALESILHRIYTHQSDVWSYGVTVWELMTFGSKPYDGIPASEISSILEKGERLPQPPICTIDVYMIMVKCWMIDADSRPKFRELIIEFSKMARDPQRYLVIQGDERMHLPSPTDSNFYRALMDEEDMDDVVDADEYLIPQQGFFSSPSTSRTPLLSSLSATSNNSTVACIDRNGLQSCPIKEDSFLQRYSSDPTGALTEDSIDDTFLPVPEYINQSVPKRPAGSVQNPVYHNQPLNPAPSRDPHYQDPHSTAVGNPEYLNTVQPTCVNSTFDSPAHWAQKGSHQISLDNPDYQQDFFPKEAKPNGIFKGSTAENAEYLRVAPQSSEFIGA
Fibroblast growth factor 10 (Homo sapiens), sequence (O15520 whole entry, looked up): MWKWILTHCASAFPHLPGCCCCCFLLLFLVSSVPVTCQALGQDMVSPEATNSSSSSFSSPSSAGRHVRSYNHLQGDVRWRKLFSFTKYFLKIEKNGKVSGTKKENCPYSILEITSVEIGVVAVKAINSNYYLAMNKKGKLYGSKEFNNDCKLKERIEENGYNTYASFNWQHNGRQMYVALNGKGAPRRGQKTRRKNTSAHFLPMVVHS
Neurogenic locus notch homolog protein 3 (Homo sapiens), sequence (Q9UM47 whole entry, looked up): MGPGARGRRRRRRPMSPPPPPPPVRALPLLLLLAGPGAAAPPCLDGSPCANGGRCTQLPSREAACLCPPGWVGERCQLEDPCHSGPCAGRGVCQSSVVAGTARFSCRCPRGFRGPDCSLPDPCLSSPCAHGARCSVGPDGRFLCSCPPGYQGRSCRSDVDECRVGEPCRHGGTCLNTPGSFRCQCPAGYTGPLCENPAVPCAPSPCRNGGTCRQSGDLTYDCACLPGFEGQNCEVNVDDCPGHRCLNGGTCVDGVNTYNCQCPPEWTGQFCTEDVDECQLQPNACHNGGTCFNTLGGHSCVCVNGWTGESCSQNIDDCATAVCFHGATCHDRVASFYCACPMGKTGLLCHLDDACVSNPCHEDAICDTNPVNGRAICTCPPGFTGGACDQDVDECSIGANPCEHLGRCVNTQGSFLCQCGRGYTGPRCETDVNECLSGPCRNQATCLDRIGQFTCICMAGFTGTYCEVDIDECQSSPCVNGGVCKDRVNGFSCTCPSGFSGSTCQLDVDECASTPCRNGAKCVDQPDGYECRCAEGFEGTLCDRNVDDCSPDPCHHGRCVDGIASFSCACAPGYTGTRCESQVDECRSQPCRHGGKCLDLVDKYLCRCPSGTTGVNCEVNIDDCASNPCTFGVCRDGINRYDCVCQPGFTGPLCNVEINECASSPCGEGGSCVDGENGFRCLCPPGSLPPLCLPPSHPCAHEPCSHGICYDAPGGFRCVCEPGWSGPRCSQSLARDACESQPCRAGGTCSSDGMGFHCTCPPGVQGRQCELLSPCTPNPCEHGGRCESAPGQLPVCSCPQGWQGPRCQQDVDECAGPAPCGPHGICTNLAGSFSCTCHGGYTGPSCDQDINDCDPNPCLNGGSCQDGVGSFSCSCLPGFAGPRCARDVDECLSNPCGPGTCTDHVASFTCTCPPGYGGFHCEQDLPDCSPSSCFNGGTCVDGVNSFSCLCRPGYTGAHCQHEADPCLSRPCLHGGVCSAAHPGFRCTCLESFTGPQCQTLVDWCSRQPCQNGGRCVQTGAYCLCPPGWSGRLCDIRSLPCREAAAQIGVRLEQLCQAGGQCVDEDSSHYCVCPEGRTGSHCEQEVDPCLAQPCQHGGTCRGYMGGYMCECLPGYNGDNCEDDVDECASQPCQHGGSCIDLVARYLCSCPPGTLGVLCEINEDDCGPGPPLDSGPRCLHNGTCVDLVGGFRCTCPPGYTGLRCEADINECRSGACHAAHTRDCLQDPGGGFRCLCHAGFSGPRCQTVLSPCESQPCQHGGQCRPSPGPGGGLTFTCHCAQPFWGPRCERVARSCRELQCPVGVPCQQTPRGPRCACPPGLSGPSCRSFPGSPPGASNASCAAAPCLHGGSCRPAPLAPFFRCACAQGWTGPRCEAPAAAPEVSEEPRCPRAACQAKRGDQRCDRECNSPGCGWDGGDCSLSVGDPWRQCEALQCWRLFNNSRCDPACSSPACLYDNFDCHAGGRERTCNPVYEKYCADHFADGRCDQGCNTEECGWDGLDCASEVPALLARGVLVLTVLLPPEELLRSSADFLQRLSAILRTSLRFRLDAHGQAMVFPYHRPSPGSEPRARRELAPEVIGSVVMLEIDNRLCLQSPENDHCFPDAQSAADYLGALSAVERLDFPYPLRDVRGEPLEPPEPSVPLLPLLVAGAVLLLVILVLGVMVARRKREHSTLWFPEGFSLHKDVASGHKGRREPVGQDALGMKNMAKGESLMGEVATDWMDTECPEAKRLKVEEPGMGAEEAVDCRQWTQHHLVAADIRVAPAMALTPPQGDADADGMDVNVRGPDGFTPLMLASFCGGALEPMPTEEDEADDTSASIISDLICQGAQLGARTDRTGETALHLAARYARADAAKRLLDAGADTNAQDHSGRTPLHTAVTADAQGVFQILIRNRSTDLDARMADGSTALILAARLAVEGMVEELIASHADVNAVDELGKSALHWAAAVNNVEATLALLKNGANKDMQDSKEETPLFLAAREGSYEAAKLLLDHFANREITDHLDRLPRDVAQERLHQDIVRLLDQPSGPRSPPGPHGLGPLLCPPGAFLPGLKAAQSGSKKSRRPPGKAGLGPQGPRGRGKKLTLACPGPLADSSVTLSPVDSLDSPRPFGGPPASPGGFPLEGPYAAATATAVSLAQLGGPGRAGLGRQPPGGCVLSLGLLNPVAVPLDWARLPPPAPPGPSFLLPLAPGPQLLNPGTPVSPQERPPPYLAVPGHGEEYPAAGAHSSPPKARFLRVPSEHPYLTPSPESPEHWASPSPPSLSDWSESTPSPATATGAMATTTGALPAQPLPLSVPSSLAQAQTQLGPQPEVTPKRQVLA

As for `CC(C)C(=C=CC[C@@H](O)c1ccc(CO)o1)CCO`, the composite z-score in test [1] was -0.237; in test [2], 0.852; in test [3], 0.116; in test [4] it was -0.191; in test [5], 1.78; in [6] it was -0.2. The composite z-score in [7] is -0.479; in [9] it was 0.9; in test [10], 0.367; in test [11] it was -0.171; in test [12] it was 0.197; in test [13] it was 0.39. Also, the composite z-score was 1.08 in [14]; 0.185 in [15]; 0.0308 in [17]; -0.108 in test [18]; -0.13 in [19]; -0.178 in test [20]. In addition, the z-score is -0.493 (inactive) in test [8] and -0.744 in test [16].
Consider `CO[C@H]1O[C@H](CO)[C@@H](OC(=O)Nc2ccccc2)[C@H](OC(=O)Nc2ccc3c(c2)OCO3)[C@H]1OC(=O)Nc1ccc2c(c1)OCO2`, for which the composite z-score is 0.0789 in test [1]; 0.128 in test [2]; 1.06 in test [3]; -0.0527 in test [4]; 1.59 in test [5]; 0.666 in test [6]. Besides, the composite z-score was 0.757 in test [7]; 0.729 in [9]; 0.741 in test [10]; -0.242 in [11]; 0.292 in test [12]; 0.0894 in test [13]. The composite z-score is 0.798 in test [14]; 0.538 in test [15]; 0.452 in test [17]; 1.65 in [18]; -0.617 in [19]; 0.0973 in test [20]. For the same molecule, the z-score in test [8] was -0.618 (inactive); in test [16], -1.04.
Regarding `COc1ccc([Si](C)(C)[C@H]2[C@H](CC(=O)N(CCO)Cc3ccccc3)O[C@@]3(C(=O)N(Cc4ccc(N5CCOC5=O)cc4)c4ccccc43)[C@@H]2C)cc1`, the composite z-score is -0.0595 in [1]; 0.821 in [2]; 0.361 in test [3]; -0.146 in test [4]; 0.614 in [5]; 0.0402 in [6]. Besides, the composite z-score in [7] was 0.32; in test [9], 0.286; in test [10], -0.137; in test [11] it was 0.109; in test [12], 0.276; in test [13], 0.512. Further, the composite z-score in test [14] was 0.6; in [15], 0.162; in test [17], 0.23; in [18] it was 0.228; in test [19], 0.342; in test [20] it was -0.0944. Further, the z-score in test [8] was -1.56 (inactive); in test [16], -2.94.
As to `CCCCCN1CC=CC23O[C@@H]4/C=C\CCC(C)OC(=O)C4[C@H]2C(=O)N(CCO)[C@@H]3C1=O` (stereo not given in full), the composite z-score was -0.139 in test [1]; -1.36 in [2]; -0.728 in [3]; -0.317 in test [4]; 1.3 in [5]; -0.205 in test [6]. Besides, the composite z-score is 0.791 in test [7]; -0.825 in test [9]; -0.413 in [10]; -1.81 in test [11]; -1.13 in [12]; -1.2 in test [13]. Besides, the composite z-score in test [14] is 1.57; in [15], 0.408; in test [17], -1.43; in test [18], -0.659; in [19], -0.295; in [20], -0.176. The z-score was -0.688 (inactive) in [8] and 0.382 in [16].
In the case of `C=C(CCCC)/C(=C/C[C@@H](OC(=O)c1ccncc1)c1ccc(OCCO)cc1)c1cnc2ccccc2c1`, the composite z-score was -0.0523 in test [1]; 1.72 in [2]; 1.06 in [3]; -0.0243 in test [4]; 0.711 in test [5]; 0.358 in test [6]. For the same molecule, the composite z-score worked out at 0.686 in test [7]; 1.24 in test [9]; 0.633 in test [10]; 1.15 in [11]; 1.53 in test [12]; 1.68 in test [13]. Further, the composite z-score in [14] was 1.8; in test [15], 0.602; in test [17], 0.737; in test [18], 0.0142; in [19], -0.184; in test [20], -0.096. In addition, the z-score in test [8] was -1.18 (inactive); in test [16], -1.3.
Consider `Cc1ccc(N2C(=O)c3ccccc3[C@](C)(C(=O)NCC(F)(F)F)[C@@H]2c2ccc(CO)cc2)nc1`, for which the composite z-score was -0.0741 in [1]; -1.81 in test [2]; -2.16 in [3]; -0.352 in [4]; 0.919 in [5]; 0.421 in [6]. Further, the composite z-score in test [7] is 0.949; in [9] it was -0.975; in [10] it was -1.29; in test [11] it was -1.27; in test [12], -1.82; in [13], -1.15. Also, the composite z-score in test [14] was -0.528; in test [15], -2.53; in test [17], -1.47; in test [18], -0.538; in test [19] it was 0.733; in test [20] it was -0.132. Moreover, the z-score is 0.21 (inactive) in [8] and 0.208 in test [16].
